According to the supplement of paper PMC10849652:
The full data set covers some 8,800 targets. This sample favours those with a hit. About 0.5% of all pairs of compound and target were hits. A number with no mark means an inactive call.

Key:
Test in all cases: log2 fold change, soluble protein after heating vs DMSO (PISA); higher = thermal stabilisation; K562 lysate, 10 uM; active = over 0.2 and 3.5 SD of the protein, either way, in both replicates (recomputed)
alvocidib = compound: CN1CC[C@H](c2c(O)cc(O)c3c(=O)cc(-c4ccccc4Cl)oc23)[C@H](O)C1 [alvocidib]
Outline: (§1)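 Soluble protein was defined as the supernatant remaining after 21,000xg for 90 min, following pooling of heated aliquots and adjustment to 0.5% NP-40 at 4°C. Before that, crude K562 extract at 1 mg/mL protein in PBS pH 7.4 with 1 mM MgCl2 was treated with 10 μM compound for 30 min and heated for 3 min across 48°C-58°C. Quantification used TMTpro 16plex LC-MS/MS with channel sums equalised, and values are log-two fold changes in thermal stability relative to solvent controls from duplicates.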

Tubastatin A = compound: CN1CCc2c(c3ccccc3n2Cc2ccc(C(=O)NO)cc2)C1 [Tubastatin A]
Outline: as §1

[1] = compound: CNC(=O)C1=CC=CC=C1NC2=NC(=NC=C2Cl)NC3=C(C=C(C=C3)N4CCOCC4)OC
Outline: as §1

defactinib = compound: CNC(=O)c1ccc(Nc2ncc(C(F)(F)F)c(NCc3nccnc3N(C)S(C)(=O)=O)n2)cc1 [defactinib]
Outline: as §1

[2] = compound: CNc1nc(-c2ccc3c(N)n[nH]c3c2)cc(N2C[C@@H](C(=O)NC3CCCCC3)CC[C@H]2C)n1
Outline: as §1

encorafenib = compound: COC(=O)N[C@@H](C)CNc1nccc(-c2cn(C(C)C)nc2-c2cc(Cl)cc(NS(C)(=O)=O)c2F)n1 [encorafenib]
Outline: as §1

[3] = compound: COC(=O)[C@H](CCSC)NC(=O)C1=C(C=C(C=C1)NC[C@H](CS)N)C2=CC=CC=C2
Outline: as §1

alisertib = compound: COc1cc(Nc2ncc3c(n2)-c2ccc(Cl)cc2C(c2c(F)cccc2OC)=NC3)ccc1C(=O)O [alisertib]
Outline: as §1

[4] = compound: COc1cc2nc(-c3cc(F)ccc3O)nc(N[C@@H]3CNC[C@H]3C(C)(C)O)c2cc1OC
Outline: as §1

gefitinib = compound: COc1cc2ncnc(Nc3ccc(F)c(Cl)c3)c2cc1OCCCN1CCOCC1 [gefitinib]
Outline: as §1

lapatinib = compound: CS(=O)(=O)CCNCc1ccc(-c2ccc3ncnc(Nc4ccc(OCc5cccc(F)c5)c(Cl)c4)c3c2)o1 [lapatinib]
Outline: as §1

pictilisib = compound: CS(=O)(=O)N1CCN(Cc2cc3nc(-c4cccc5[nH]ncc45)nc(N4CCOCC4)c3s2)CC1 [pictilisib]
Outline: as §1

crizotinib = compound: C[C@@H](Oc1cc(-c2cnn(C3CCNCC3)c2)cnc1N)c1c(Cl)ccc(F)c1Cl [crizotinib]
Outline: as §1

[5] = compound: C[C@H](C1=CC=C(C=C1)C(=O)NC2=C3C=CNC3=NC=C2)N
Outline: as §1

duvelisib = compound: C[C@H](Nc1ncnc2nc[nH]c12)c1cc2cccc(Cl)c2c(=O)n1-c1ccccc1 [duvelisib]
Outline: as §1

gandotinib = compound: Cc1cc(Nc2cc(CN3CCOCC3)c3nc(C)c(Cc4ccc(Cl)cc4F)n3n2)n[nH]1 [gandotinib]
Outline: as §1

tozasertib = compound: Cc1cc(Nc2cc(N3CCN(C)CC3)nc(Sc3ccc(NC(=O)C4CC4)cc3)n2)n[nH]1 [tozasertib]
Outline: as §1

doramapimod = compound: Cc1ccc(-n2nc(C(C)(C)C)cc2NC(=O)Nc2ccc(OCCN3CCOCC3)c3ccccc23)cc1 [doramapimod]
Outline: as §1

bafetinib = compound: Cc1ccc(NC(=O)c2ccc(CN3CC[C@H](N(C)C)C3)c(C(F)(F)F)c2)cc1Nc1nccc(-c2cncnc2)n1 [bafetinib]
Outline: as §1

[6] = compound: Cc1cccc(CC(=O)N2CCc3c2ccc(-c2cn(C)c4ncnc(N)c24)c3F)n1
Outline: as §1

UniProt Q86UE8, sequence (Q86UE8 whole entry, looked up): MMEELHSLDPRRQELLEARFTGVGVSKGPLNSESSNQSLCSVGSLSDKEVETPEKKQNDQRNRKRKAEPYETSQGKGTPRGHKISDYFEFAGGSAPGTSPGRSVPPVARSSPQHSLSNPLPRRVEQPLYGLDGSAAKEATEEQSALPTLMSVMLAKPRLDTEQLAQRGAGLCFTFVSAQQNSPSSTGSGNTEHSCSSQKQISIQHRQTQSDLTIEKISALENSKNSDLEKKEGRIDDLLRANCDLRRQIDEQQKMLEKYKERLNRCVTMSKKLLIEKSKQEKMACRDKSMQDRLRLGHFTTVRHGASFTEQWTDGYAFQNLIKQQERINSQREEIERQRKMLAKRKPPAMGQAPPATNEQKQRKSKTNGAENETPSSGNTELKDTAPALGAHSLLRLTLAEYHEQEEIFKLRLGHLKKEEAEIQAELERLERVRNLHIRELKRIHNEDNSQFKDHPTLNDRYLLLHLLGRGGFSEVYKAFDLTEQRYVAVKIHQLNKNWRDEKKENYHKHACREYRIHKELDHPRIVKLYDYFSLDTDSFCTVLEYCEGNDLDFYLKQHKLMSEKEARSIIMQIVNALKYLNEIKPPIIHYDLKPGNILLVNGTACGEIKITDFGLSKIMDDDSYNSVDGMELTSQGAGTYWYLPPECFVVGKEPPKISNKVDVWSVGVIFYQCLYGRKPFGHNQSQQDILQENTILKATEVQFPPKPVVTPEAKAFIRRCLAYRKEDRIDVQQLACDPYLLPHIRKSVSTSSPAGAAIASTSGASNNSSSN
UniProt P22314, sequence (P22314 whole entry, looked up): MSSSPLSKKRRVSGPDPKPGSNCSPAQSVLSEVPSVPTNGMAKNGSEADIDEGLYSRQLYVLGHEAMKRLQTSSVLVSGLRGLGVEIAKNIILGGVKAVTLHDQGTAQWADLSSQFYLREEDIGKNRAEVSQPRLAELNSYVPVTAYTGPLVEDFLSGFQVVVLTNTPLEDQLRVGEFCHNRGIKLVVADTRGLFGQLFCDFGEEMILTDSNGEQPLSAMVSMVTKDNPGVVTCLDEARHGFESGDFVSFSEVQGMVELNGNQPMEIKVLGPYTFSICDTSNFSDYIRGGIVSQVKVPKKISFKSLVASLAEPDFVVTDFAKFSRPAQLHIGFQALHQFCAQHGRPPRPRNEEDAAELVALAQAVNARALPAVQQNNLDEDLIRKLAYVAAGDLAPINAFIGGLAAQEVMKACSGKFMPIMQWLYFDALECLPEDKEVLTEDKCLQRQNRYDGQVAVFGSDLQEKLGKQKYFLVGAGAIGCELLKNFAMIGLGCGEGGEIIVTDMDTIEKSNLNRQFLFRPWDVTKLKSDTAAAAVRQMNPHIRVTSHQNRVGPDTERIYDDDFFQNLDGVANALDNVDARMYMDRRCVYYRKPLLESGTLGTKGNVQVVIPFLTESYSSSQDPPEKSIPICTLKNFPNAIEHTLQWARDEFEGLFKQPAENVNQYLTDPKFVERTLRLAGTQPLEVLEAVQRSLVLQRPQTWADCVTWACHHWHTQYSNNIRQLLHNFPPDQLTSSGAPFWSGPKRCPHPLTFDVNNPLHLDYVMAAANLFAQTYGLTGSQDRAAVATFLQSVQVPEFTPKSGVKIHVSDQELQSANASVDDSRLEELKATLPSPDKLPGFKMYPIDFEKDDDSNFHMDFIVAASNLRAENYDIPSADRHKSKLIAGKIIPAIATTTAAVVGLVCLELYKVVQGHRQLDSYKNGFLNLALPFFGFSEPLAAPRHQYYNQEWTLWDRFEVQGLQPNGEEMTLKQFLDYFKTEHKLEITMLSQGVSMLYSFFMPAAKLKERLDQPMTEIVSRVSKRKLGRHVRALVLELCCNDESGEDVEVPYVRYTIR
UniProt Q96BS2, sequence (Q96BS2 whole entry, looked up): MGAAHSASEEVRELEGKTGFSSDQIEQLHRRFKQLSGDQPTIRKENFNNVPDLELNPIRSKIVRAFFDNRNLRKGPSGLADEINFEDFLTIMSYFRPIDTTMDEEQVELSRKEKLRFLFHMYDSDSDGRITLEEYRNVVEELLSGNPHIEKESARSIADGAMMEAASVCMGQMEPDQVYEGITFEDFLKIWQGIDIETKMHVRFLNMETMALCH
UniProt P67936, sequence (P67936 whole entry, looked up): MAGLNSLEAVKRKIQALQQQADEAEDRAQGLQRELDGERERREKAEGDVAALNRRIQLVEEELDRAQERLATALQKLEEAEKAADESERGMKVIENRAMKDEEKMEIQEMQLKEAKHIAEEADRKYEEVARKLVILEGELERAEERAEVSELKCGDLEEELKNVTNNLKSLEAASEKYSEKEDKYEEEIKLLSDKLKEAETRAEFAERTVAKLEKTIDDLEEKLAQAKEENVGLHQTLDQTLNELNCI
UniProt P04818, sequence (P04818 whole entry, looked up): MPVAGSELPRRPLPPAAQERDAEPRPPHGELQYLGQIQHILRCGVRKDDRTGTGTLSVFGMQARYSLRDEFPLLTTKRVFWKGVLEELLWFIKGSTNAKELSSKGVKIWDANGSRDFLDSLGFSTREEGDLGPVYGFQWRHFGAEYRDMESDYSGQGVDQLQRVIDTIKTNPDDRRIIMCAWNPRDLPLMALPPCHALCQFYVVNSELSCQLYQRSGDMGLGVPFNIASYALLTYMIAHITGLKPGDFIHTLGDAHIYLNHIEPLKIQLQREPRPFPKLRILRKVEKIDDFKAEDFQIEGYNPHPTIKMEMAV
UniProt Q9NNW7, sequence (Q9NNW7 whole entry, looked up): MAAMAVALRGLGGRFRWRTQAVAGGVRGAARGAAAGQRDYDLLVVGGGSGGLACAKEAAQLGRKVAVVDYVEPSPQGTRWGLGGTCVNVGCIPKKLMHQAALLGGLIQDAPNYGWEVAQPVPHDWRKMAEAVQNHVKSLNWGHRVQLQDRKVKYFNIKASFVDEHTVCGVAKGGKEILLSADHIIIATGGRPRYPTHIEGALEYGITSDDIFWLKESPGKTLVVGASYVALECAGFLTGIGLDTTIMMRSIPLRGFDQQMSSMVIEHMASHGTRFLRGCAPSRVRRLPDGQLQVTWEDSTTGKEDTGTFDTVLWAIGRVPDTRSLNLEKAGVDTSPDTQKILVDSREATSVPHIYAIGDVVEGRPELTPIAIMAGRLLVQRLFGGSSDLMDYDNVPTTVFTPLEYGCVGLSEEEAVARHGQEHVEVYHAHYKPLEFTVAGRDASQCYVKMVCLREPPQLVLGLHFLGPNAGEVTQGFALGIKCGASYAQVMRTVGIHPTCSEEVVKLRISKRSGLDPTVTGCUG
UniProt O75865, sequence (O75865 whole entry, looked up): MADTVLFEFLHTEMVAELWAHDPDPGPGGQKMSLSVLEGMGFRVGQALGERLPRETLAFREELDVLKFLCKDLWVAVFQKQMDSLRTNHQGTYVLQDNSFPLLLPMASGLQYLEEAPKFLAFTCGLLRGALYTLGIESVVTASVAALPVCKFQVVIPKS
UniProt Q9NYB0, sequence (Q9NYB0 whole entry, looked up): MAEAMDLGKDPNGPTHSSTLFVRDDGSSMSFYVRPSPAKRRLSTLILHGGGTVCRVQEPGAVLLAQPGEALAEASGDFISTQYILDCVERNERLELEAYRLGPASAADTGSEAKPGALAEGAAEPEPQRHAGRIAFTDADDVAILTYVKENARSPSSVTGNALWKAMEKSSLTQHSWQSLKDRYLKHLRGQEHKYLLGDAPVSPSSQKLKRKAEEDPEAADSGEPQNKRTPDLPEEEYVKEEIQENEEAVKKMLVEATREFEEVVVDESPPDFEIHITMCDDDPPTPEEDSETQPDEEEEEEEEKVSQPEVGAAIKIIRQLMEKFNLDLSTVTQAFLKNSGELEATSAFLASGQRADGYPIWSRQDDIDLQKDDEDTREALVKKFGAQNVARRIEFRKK
UniProt Q8TBZ6, sequence (Q8TBZ6 whole entry, looked up): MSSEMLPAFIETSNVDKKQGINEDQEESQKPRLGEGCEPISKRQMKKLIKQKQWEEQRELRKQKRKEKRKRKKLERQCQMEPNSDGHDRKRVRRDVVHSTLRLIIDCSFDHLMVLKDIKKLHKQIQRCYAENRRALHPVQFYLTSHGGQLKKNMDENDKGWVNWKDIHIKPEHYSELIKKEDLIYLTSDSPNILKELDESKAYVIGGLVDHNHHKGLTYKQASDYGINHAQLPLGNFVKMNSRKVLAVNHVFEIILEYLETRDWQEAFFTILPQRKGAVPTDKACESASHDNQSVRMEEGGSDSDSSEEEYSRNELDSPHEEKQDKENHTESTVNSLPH
UniProt Q8NG68, sequence (Q8NG68 whole entry, looked up): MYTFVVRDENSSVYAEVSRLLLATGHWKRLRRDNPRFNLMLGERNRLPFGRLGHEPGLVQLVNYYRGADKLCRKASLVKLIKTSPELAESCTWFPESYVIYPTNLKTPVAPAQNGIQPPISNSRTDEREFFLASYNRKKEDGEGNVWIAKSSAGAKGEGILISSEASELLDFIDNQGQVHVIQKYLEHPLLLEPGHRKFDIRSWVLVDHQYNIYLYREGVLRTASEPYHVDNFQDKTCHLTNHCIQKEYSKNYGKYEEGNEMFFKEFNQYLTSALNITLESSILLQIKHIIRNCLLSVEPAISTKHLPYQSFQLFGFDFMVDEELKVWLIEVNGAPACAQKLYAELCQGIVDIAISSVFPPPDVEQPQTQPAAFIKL
UniProt P28289, sequence (P28289 whole entry, looked up): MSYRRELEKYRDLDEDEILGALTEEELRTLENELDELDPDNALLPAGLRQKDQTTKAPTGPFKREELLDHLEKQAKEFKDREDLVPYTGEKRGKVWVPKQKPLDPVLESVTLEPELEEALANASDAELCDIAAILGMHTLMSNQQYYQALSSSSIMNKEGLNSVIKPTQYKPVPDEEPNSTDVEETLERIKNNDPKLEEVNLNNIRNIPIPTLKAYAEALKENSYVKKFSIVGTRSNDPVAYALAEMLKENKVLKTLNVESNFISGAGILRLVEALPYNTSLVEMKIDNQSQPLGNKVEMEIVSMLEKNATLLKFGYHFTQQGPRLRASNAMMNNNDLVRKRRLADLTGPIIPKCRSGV

Target | log2 fold change (alvocidib) | log2 fold change (Tubastatin A) | log2 fold change [1] | log2 fold change (defactinib) | log2 fold change [2] | log2 fold change (encorafenib) | log2 fold change [3] | log2 fold change (alisertib) | log2 fold change [4] | log2 fold change (gefitinib) | log2 fold change (lapatinib) | log2 fold change (pictilisib) | log2 fold change (crizotinib) | log2 fold change [5] | log2 fold change (duvelisib) | log2 fold change (gandotinib) | log2 fold change (tozasertib) | log2 fold change (doramapimod) | log2 fold change (bafetinib) | log2 fold change [6]
TBRG4 (UniProt Q969Z0) | 0.017 | -0.089 | 0.007 | 0.071 | -0.018 | 0.01 | -0.013 | 0.037 | -0.008 | -0.015 | -0.021 | -0.039 | -0.031 | 0.08 | 0.006 | -0.269 (active) | 0.038 | -0.012 | -0.029 | -0.021
TOPBP1 (UniProt Q92547) | 0.024 | -0.067 | 0.033 | 0.047 | 0.01 | -0.024 | 0.108 | -0.039 | 0.034 | 0.008 | 0.095 | -0.037 | 0.023 | 0.206 | -0.03 | -0.048 | -0.066 | 0.056 | -0.076 | -0.017
TTL (UniProt Q8NG68) | 0.112 | -0.143 | 0.015 | -0.065 | 0.001 | 0.079 | 0.144 | -0.027 | 0.019 | 0.112 | -0.015 | -0.057 | -0.067 | 0.096 | 0.356 (active) | -0.033 | -0.112 | -0.011 | -0.091 | -0.048
TERF2IP (UniProt Q9NYB0) | 0.087 | 0.014 | 0.009 | -0.008 | 0.019 | 0 | -0.038 | -0.015 | 0.011 | -0.003 | -0.007 | 0.007 | 0.021 | 0.249 (active) | 0.022 | -0.122 | -0.023 | -0.016 | 0.004 | -0.181
TMOD1 (UniProt P28289) | 0.017 | -0.081 | 0.042 | 0.046 | -0.009 | -0.004 | -0.002 | 0.014 | 0.016 | -0.008 | 0 | -0.032 | -0.011 | 0.039 | -0.008 | -0.059 | 0.026 | 0.019 | -0.004 | -0.029
TTC12 isoform 2 (UniProt Q9H892) | -0.024 | -0.279 | -0.06 | -0.05 | -0.041 | -0.052 | -0.03 | -0.145 | -0.043 | 0.137 | -0.053 | -0.153 | -0.068 | -0.416 | 0.143 | 0.031 | 0.092 | 0.022 | -0.14 | 0.445 (active)
TRADD (UniProt Q15628) | -0.029 | -0.066 | 0.021 | -0.092 | 0.021 | -0.012 | -0.241 | 0.009 | 0.004 | -0.03 | -0.015 | -0.011 | -0.003 | -0.022 | -0.081 | -0.03 | -0.011 | -0.022 | -0.034 | 0.035
TLK2 isoform 2 (UniProt Q86UE8) | -0.027 | -0.07 | -0.03 | 0.117 | -0.071 | 0.046 | -0.063 | -0.01 | 0.041 | -0.004 | -0.041 | 0.112 | -0.029 | -0.115 | -0.042 | 0.351 (active) | 0.126 | 0.006 | 0.004 | 0.049
TPM4 isoform 2 (UniProt P67936) | 0.062 | 0.03 | -0.027 | -0.059 | 0.028 | -0.004 | -0.077 | -0.098 | -0.01 | -0.004 | 0.007 | 0 | 0.091 | 0.329 (active) | 0.011 | -0.138 | -0.027 | 0.002 | 0.075 | -0.164
UBP1 (UniProt Q9NZI7) | 0.049 | -0.121 | 0.058 | 0.077 | 0.002 | 0.115 | 0.019 | 0.059 | -0.011 | -0.073 | 0.049 | -0.004 | -0.202 | 0.206 | -0.025 | -0.01 | -0.043 | 0.15 | -0.029 | -0.124
UBA1 (UniProt P22314) | 0.012 | -0.082 | 0.007 | -0.011 | -0.026 | -0.017 | 0.139 | 0.001 | 0.002 | -0.01 | -0.005 | -0.003 | -0.037 | -0.012 | 0.011 | -0.017 | -0.005 | 0.009 | -0.017 | 0.023
TRAPPC6A isoform 2 (UniProt O75865) | 0.059 | -0.006 | 0.011 | -0.026 | -0.017 | -0.142 | -0.027 | -0.052 | 0 | -0.043 | 0.02 | 0.015 | 0.001 | -0.146 | -0.006 | 0.14 | -0.039 | -0.01 | 0.017 | 0.05
TESC (UniProt Q96BS2) | -0.037 | 0.022 | -0.008 | -0.007 | -0.034 | 0.033 | -0.037 | -0.053 | -0.058 | 0.091 | -0.03 | -0.122 | 0 | -0.095 | 0.026 | -0.066 | 0.026 | 0.073 | 0.048 | 0.037
TRMT10A (UniProt Q8TBZ6) | 0.003 | -0.008 | 0.095 | -0.01 | 0.09 | -0.031 | -0.012 | 0.015 | -0.021 | -0.004 | 0.042 | 0.083 | 0.031 | -0.041 | 0.001 | 0.02 | -0.047 | 0.001 | 0.012 | 0.059
TYMS (UniProt P04818) | 0.015 | -0.023 | 0.017 | 0.002 | -0.018 | 0.013 | -0.006 | 0.021 | 0.006 | -0.024 | -0.007 | -0.017 | 0.002 | 0.003 | 0.018 | 0.058 | 0.011 | -0.019 | -0.005 | -0.017
TXNRD2 (UniProt Q9NNW7) | -0.006 | 0.021 | 0.018 | 0.015 | 0.007 | 0.039 | -0.034 | 0 | 0.008 | -0.064 | 0 | -0.017 | 0.003 | -0.046 | 0.084 | 0.059 | -0.042 | -0.066 | 0.041 | 0.034
